Shown are actives, neighbours in structure and some others; about 21% of the full set was active somewhere.
Pf growth 48h: Primary qHTS for delayed death inhibitors of the malarial parasite plastid, 48 hour incubation; P. falciparum luciferase growth in erythrocytes, 48 h; Potency, µM (series often up to 28.7 µM), actives largely listed as inhibitors; 310,000 compounds, 5.9% hits
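Luciferase-expressing P. falciparum in infected erythrocytes (2% hematocrit, 0.1% parasitemia final) in RPMI 1640/0.5% Albumax were exposed to compound for 48 hours at 37 C, 5% CO2; growth read as luminescence.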
Cycloheximide cs: Cycloheximide Counterscreen for Small Molecule Inhibitors of Shiga Toxin; cell reporter, cycloheximide protein synthesis inhibition counterscreen; max response, %; 300,000 compounds, 12% hits; AID 2314, 2010; in the data active = max response mostly above about 13%, no sharp cut-off; inactive = mostly below about 14%; also: read at 38.3 µM for the half of the compounds with a filed dose
Shiga inhibitor: A qHTS for Small Molecule Inhibitors of Shiga Toxin; AID 2315, 2010; 290,000 compounds, 9.2% hits; Vero cells, Shiga toxin protein synthesis inhibition reporter; inhibition, % at 38.7 µM; in the data active = inhibition mostly above about 28%, no sharp cut-off; inactive = mostly below about 43%
Pf growth 96h: Primary qHTS for delayed death inhibitors of the malarial parasite plastid, 96 hour incubation; P. falciparum luciferase reporter growth, 96 h; Potency, µM (doses to about 28.7 µM), actives largely listed as inhibitors; AID 504834, 2011; 320,000 compounds, 6.9% hits
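Delayed-death screen, second-generation endpoint: infected erythrocytes, 2% hematocrit, 0.05% parasitemia final; 96 hours at 37 C, 5% CO2; luciferase detection reagent; luminescence decrease equals reduced growth.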
Of the large screens only hits and unclear results are named; the others gave an inactive call. Unless noted, calls follow the shape of the dose curve; as a rule, active = well fitted inhibition curve with a large enough effect; inconclusive = small, poorly fitted or top-dose-only effect, or another doubt; inactive = no such curve, though single readings can be large or run the other way.

Cc1ccc(CNC(=O)CN2C(=O)NC(C)(c3ccc(Cl)cc3)C2=O)cc1 (stereo not drawn)	none
Cc1ccc(C)c(NC(=O)CCN2C(=O)[C@@H]3Cc4ccccc4CN3C2=O)c1	none
Cc1ccc(NC(=O)C2C(=O)N(CCO)C3(C)CC2c2ccccc2O3)cc1 (stereo not drawn)	Cycloheximide cs 22
COc1ccc2[nH]cc(CCNS(=O)(=O)Cc3ccccc3)c2c1	none
COc1ccccc1NC(=O)CSc1nnc(C)s1	none
Cn1c(N)c(C(=O)CSc2nc(C3CC3)n(-c3ccccc3)n2)c(=O)[nH]c1=O	Pf growth 96h inconclusive (no result: Cycloheximide cs, Shiga inhibitor)
Fc1ccc(NC(=S)NCc2ccccn2)cc1	Cycloheximide cs 16.3, Shiga inhibitor 46.3
Cc1ccc(Cn2cc(-c3ccccc3)nn2)cc1	Cycloheximide cs 56.8, Shiga inhibitor 86.2
COc1ccc2cc(CCNC(=O)c3ccc4c(c3)OCO4)c(=O)[nH]c2c1	Pf growth 48h inconclusive, Pf growth 96h 10µM
CC(C)(C)N1C(=O)c2ccc(C(=O)Nc3ccc(-c4nc5ccccc5[nH]4)cc3)cc2C1=O	Pf growth 48h 0.52µM, Cycloheximide cs 29, Shiga inhibitor 47
CC(=O)Nc1ccc(C(=O)OCC(=O)NC(=O)NC2CCCCC2)cc1	Pf growth 96h inconclusive (no result: Pf growth 48h)
S=C(NCc1ccco1)Nc1cc(Cl)c(Cl)cc1Cl	none
Fc1cc(F)cc(Nc2nc(Cl)nc(NC3CCCC3)n2)c1	Pf growth 96h inconclusive (no result: Cycloheximide cs, Shiga inhibitor)
N#Cc1ccc(OCC(=O)N2CCCC2=O)cc1	Pf growth 48h inconclusive (no result: Cycloheximide cs, Shiga inhibitor)
COc1ccc(N(/N=C2\Sc3ccccc3C2=O)C(C)=O)cc1	Pf growth 48h inconclusive, Cycloheximide cs 60, Shiga inhibitor active, Pf growth 96h inconclusive
Clc1ccc(-c2cc(CN3CCCCC3)no2)cc1Cl	Cycloheximide cs 34, Shiga inhibitor 62
CN1CCCC1CCNc1ccc2oc3ccccc3c(=O)c2c1 (stereo not drawn)	Cycloheximide cs 25
FC(F)(F)c1cccc(NC(=S)Nc2ccc(Cl)c(Cl)c2)c1	Pf growth 96h 8.3µM
CN1CCN(CC#CCOc2ccc(Cl)cc2)CC1	Cycloheximide cs 20.8 (no result: Shiga inhibitor)
O=c1[nH]c(=O)c2ccccc2o1	none (no result: Cycloheximide cs, Shiga inhibitor)
Cc1ccc(/C=C2/SC(=S)N(CCC(=O)N3CCOCC3)C2=O)cc1	Pf growth 48h inconclusive, Cycloheximide cs 16.2
CC(C)CC(c1nnnn1C(C)C)N1CCN(c2ccccc2)CC1 (stereo not drawn)	none
CCCCOC(=O)Nc1nc(C)c(C(=O)OCC)s1	Pf growth 96h 1.47µM (no result: Pf growth 48h)
COc1ccccc1NC(=O)Nc1sccc1-c1nc2ccccc2s1	Pf growth 48h inconclusive, Pf growth 96h inconclusive
C/C(=N\N=C1/NC(=O)C(C)S1)c1ccc([N+](=O)[O-])cc1 (stereo not drawn)	none
CCOc1ccccc1N1CCN(C(=O)c2cn(CC3CCCCC3)nn2)CC1	Cycloheximide cs 37.4, Shiga inhibitor 142.1, Pf growth 96h inconclusive
O=C(CSc1ncn[nH]1)Nc1ccc(OCc2ccccc2)cc1	Cycloheximide cs 34, Shiga inhibitor 145
COC(=O)C(C)Oc1ccc(=O)[nH]n1 (stereo not drawn)	none
O=C(Nc1cccc(F)c1)N1CCCCCC1	none
O=C(c1ccccc1)N1N=C(c2cccs2)CC1c1ccccc1O (stereo not drawn)	Pf growth 48h inconclusive, Pf growth 96h inconclusive
COc1ccc(-c2nc(=S)c3c([nH]2)Oc2ccc(C)cc2C3)cc1O	Pf growth 96h inconclusive
COc1cc(OC)c(OC)cc1/C=C(\C#N)C(=O)NCc1cccs1	none
CCOC(=O)C1=C(C)N=c2s/c(=C\c3cccn3C)c(=O)n2C1c1cccc(OC)c1OC (stereo not drawn)	Pf growth 48h 2.1µM, Pf growth 96h inconclusive
N#Cc1ccsc1NC(=O)COC(=O)c1ccc2ccccc2c1	Cycloheximide cs 54, Shiga inhibitor active
O=C(NCCc1ccccc1F)C1CCC(=O)N(Cc2ccc(Cl)cc2)C1 (stereo not drawn)	none
Cc1ccc(-n2c(C)cc(C3N=C(N)Nc4nc5ccccc5n43)c2C)c(C)c1 (stereo not drawn)	Pf growth 48h 8.3µM
Cc1nc(-c2ccc(F)cc2)c(CC(=O)N2CCN(S(=O)(=O)c3ccccc3Br)CC2)s1	Pf growth 48h inconclusive, Pf growth 96h 8.28µM
COC(=O)[C@@]1(Cc2ccc(F)cc2)[C@H]2c3cc(C(=O)N(C)C)n(Cc4ccccn4)c3C[C@H]2CN1C(=O)c1ccccc1	Pf growth 48h 3.3µM, Pf growth 96h 2.9µM
O=C(O)C1CCN(C(=O)c2ccccc2Cl)CC1	none (no result: Pf growth 96h)
Cc1c(CN2CCC(CO)(CCOc3ccccc3)CC2)c(=O)n(-c2ccccc2)n1C	Pf growth 96h inconclusive
Cc1nc(CCN2C(=O)c3ccccc3C2=O)n[nH]1	none (no result: Pf growth 96h)
N/C(=N\OC(=O)c1ccc(Cl)cc1Cl)c1ccncc1	Cycloheximide cs 30.0, Shiga inhibitor 82.2
O=C(Nc1ccc(N2C(=O)C3CCCCC3C2=O)cc1Cl)c1cccs1 (stereo not drawn)	Cycloheximide cs 18
COC(=O)[C@H](CC(C)C)NC(=O)c1ccc(NC[C@@H](N)CS)cc1-c1cccc2ccccc12	none (no result: Pf growth 48h, Pf growth 96h)
FC(F)(F)c1cccc(NC(=S)NCCc2ccccn2)c1	Pf growth 96h inconclusive
O=C(Nc1ccc(F)cc1F)NC1CC1	none
Brc1ccccc1OCCCn1cnc2ccccc21	Cycloheximide cs 35 (no result: Pf growth 48h)
COc1cccc(C2C=C(c3ccc(Br)s3)Nc3ncnn32)c1OC (stereo not drawn)	Pf growth 48h inconclusive, Pf growth 96h 2.33µM
CC(NC(=O)c1ccc([N+](=O)[O-])cc1Cl)C1CC2CCC1C2 (stereo not drawn)	Cycloheximide cs 13.9, Pf growth 96h inconclusive
COc1ccc2cc3cc(C(=O)N4CC(C)CC(C)C4)oc3nc2c1 (stereo not drawn)	Pf growth 48h inconclusive
Cn1c(Sc2ccc(C(F)(F)F)cc2[N+](=O)[O-])nnc1-c1ccccc1	Pf growth 48h inconclusive, Pf growth 96h inconclusive
N/C(=N\OC(=O)c1cccc(F)c1)c1cccc([N+](=O)[O-])c1	Cycloheximide cs 18, Shiga inhibitor 31
Cc1ccc(C(=O)N2CCN(c3ccc(NC(=O)c4cccnc4Cl)cc3)CC2)cc1	Pf growth 48h inconclusive
COc1ccc(C(=O)Nc2nnc(CC(=O)N/N=C/c3ccc(O)cc3O)s2)cc1	Cycloheximide cs 17, Shiga inhibitor 43, Pf growth 96h inconclusive
Cc1ccc(OCCCn2ccnc2)c(Br)c1	Pf growth 48h inconclusive, Cycloheximide cs 20
COc1ccc(S(=O)(=O)Cc2ccc(C(=O)N3CCN(c4cc(Cl)ccc4C)CC3)o2)cc1	Pf growth 96h 13µM (no result: Pf growth 48h)
CCSc1nc2ccccc2c(=O)n1-c1c(C)n(C)n(-c2ccccc2)c1=O	none
CCOC(=O)c1c(CN(CC)CC)n(-c2ccccc2)c2ccc(O)cc12	Pf growth 48h 8.28µM, Pf growth 96h inconclusive
CCOC(=O)c1sc(Nc2nc3c(OC)cccc3s2)nc1C	Cycloheximide cs 49.8, Shiga inhibitor 81.3
COc1ccc(-n2c(=O)c3c(C)c(C)sc3n(Cc3ccc(F)cc3)c2=O)c(OC)c1	Pf growth 48h inconclusive, Pf growth 96h inconclusive
O=C(Nc1ccc(Br)cc1)c1cccc(OC(=S)N2CCOCC2)c1	Cycloheximide cs 19, Shiga inhibitor 50
COn1c2c(c3c4no[n+]([O-])c4ccc31)CCCC2	none (no result: Pf growth 48h)
O=C(/C=C/c1ccncc1)c1cc(Cl)ccc1O	Pf growth 48h inconclusive, Pf growth 96h 9.28µM
Cc1ccc(S(=O)(=O)N2CCN(C(=O)/C=C/c3ccccc3)CC2)cc1C	Pf growth 48h 4.15µM, Pf growth 96h 13.1µM (no result: Cycloheximide cs, Shiga inhibitor)
COc1cc(NC(=O)C2=C(N3CCOCC3)/C(=C\c3ccc(N(C)C)cc3)CCC2)cc(OC)c1OC	Pf growth 48h 14.7µM, Cycloheximide cs 45.6, Shiga inhibitor 77.5, Pf growth 96h inconclusive
